In PubChem BioAssay (NCATS):
Records with an inconclusive call do not appear. Active and inactive are the calls of the source. The call rests on the fitted dose curve; in most records, active means well fitted inhibition curve with a large enough effect; inconclusive means small, poorly fitted or top-dose-only effect; inactive means flat fitted curve, though single readings scatter.

system: GB4; experiment: qHTS profiling for inhibitors of Plasmodium falciparum proliferation (AID 504749); further: nearly all actives have a fitted effect of over 60% in size;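 on activity, negative = inhibition: 0% = DMSO vehicle and full inhibition = artemisinin control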; settings: P. falciparum in erythrocytes, SYBR Green DNA, 72 h; series mostly up to 28.7 µM; activity, negative = inhibition: at the top concentration
Method in brief: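 SYBR Green fluorescence (ex 485 nm, em 535 nm) reports parasite DNA after 72 h compound exposure of infected red cells at 0.3% parasitemia, 2.5% hematocrit; signal normalized to 0.29 uM artemisinin and vehicle wells.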
Potency means the concentration at half of the fitted maximal effect.

activity, negative = inhibition, inactive:
CCCCCCCCCCCCCCCC(=O)OC[C@H](O)[C@H]1OC[C@@H](O)[C@@H]1O -1.01%
C[C@H]1OC(OC2C(O)[C@@H](O)C(OC3C(O)[C@@H](O)C(O)O[C@@H]3CO)O[C@@H]2CO)[C@H](O)C(O)C1N[C@H]1C=C(CO)[C@@H](O)[C@H](O)C1O (some centres undefined) 2.17%
CCN(CC)CC(=O)Nc1c(C)cc(C)cc1C -18.9%
CC(=O)N[C@H]1[C@H](O[C@@H]2c3ccc(c(Cl)c3)Oc3cc4cc(c3O[C@@H]3O[C@H](CO)[C@@H](O)[C@H](O)C3C)Oc3ccc(cc3Cl)C[C@H]3NC(=O)[C@@H](N)c5ccc(O)c(c5)Oc5cc(O)cc(c5)[C@H](NC3=O)C(=O)N[C@H]4C(=O)N[C@H]3C(=O)N[C@@H]2C(=O)N[C@@H](C(=O)O)c2cc(O)cc(O[C@H]4O[C@H](CO)[C@@H](O)C(O)[C@@H]4O)c2-c2cc3ccc2O)O[C@H](CO)[C@@H](O)[C@@H]1O (some centres undefined) 2.34% [at 12.8 µM]
NC(=O)c1ncn(C2OC(CO)C(O)C2O)c1N (centres undefined) -0.542%
CC1(Cn2ccnn2)[C@H](C(=O)O)N2C(=O)C[C@H]2S1(=O)=O (some centres undefined) -8.89%
CN(C)CC/C=C1\c2ccccc2COc2ccc(CC(=O)O)cc21 -7.78%
OCCN1CC(O)C(O)C(O)C1CO (centres undefined) -0.749%
CC(CCC(=O)O)C1CCC2C3C(=O)C[C@@H]4CC(=O)CC[C@@]4(C)C3CC(=O)[C@]12C (some centres undefined) -9.98%
O=C(OC[C@@H]1O[C@@](O)(COC(=O)c2cccnc2)[C@H](OC(=O)c2cccnc2)[C@H]1OC(=O)c1cccnc1)c1cccnc1 -13.9%
O=[N+]([O-])O[C@H]1CO[C@H]2[C@@H]1OC[C@H]2O -0.264%
COc1cccc(OC)c1C(=O)NC1C(=O)N2C1SC(C)(C)C2C(=O)O (centres undefined) -2.35%
NC[C@@H]1O[C@H](OC2[C@@H](CO)O[C@@H](OC3[C@H](O)[C@H](N)C[C@H](N)[C@H]3OC3O[C@H](CO)[C@@H](O)[C@H](O)[C@@H]3N)[C@H]2O)C(N)[C@H](O)[C@@H]1O (some centres undefined) 1.48%
Cc1ccc(S(=O)(=O)NC(=O)NC(C)Cc2ccccc2)cc1 (centres undefined) -1.35%
OCCOC[C@H]1O[C@H](OCCO)[C@H](OCCO)[C@@H](OCCO)[C@@H]1OCCO (tested in a mixture with another compound) -9.17%
C[S+](C)CC[C@H](N)C(=O)O 1.12%
CC[C@@H]1/C=C(\C)C[C@H](C)C[C@H](OC)[C@H]2O[C@@](O)(C(=O)C(=O)N3CCCC[C@H]3C(=O)O[C@H](/C(C)=C/[C@@H]3CC[C@H](Cl)[C@H](OC)C3)[C@H](C)[C@@H](O)CC1=O)[C@H](C)C[C@@H]2OC -4.04%
NC(=O)C1CC2(NC(=O)NC2=O)c2cc(F)ccc2O1 (centres undefined) -4.4%
CN1[C@@H]2CC[C@@H]1CC(OC(=O)[C@H](CO)c1ccccc1)C2 (some centres undefined) -7.12%
CCCCCCCCCCCC(=O)OCC(O)C1OCC(O)C1O (centres undefined) -1.87%
C/C1=C2/[N-]C(C(CC(N)=O)[C@@]2(C)CCC(=O)NCC(C)OP(=O)([O-])O[C@H]2[C@@H](O)[C@@H](n3cnc4cc(C)c(C)cc43)O[C@@H]2CO)[C@]2(C)N=C(/C(C)=C3N=C(/C=C4N=C1C(CCC(N)=O)C\4(C)C)[C@@H](CCC(N)=O)[C@]\3(C)CC(N)=O)[C@@H](CCC(N)=O)[C@]2(C)CC(N)=O.CC(=O)O.[Co] (some centres undefined) -25.3%
CC1(C)OC[C@@H]2O[C@@]3(C(=O)O)OC(C)(C)O[C@@H]3[C@@H]2O1 -4.28%
Cc1ccccc1N1C(=O)c2cc(N)ccc2N/C1=C\F -15.7%
O=C1C(I)=CC(=C(c2cc(I)c(O)c(I)c2)c2ccccc2C(=O)O)C=C1I -19.7%
NC(=O)NC(CCC(=O)O)C(=O)O (centres undefined) -9.67%
CC(=O)OCC(=O)[C@@]1(O)CCC2C3C[C@H](C)C4=CC(=O)C=CC4(C)C3C(O)CC21C (some centres undefined) -6.71%
CC1(C)C2CC[C@]1(C)[C@@H](O)C2 -12.5%
OCC1O[C@H](Oc2ccc(O)cc2)C(O)C(O)C1O (some centres undefined) -6.69%
Nc1nc(F)nc2c1ncn2[C@@H]1O[C@H](CO)[C@@H](O)[C@H]1O -4.99%
CC1OC(OC2CCC3(C)C(CCC4C3CC(O)C3(C)C(C5=CC(=O)OC5)CCC43O)C2)CC(O)C1OC1CC(O)C(OC2CC(O)C(OC3OC(CO)C(O)C(O)C3O)C(C)O2)C(C)O1 (centres undefined) -9.89%
CC1OC(OCC2OC(Oc3c(-c4ccc(OCCO)c(OCCO)c4)oc4cc(OCCO)cc(O)c4c3=O)C(O)C(O)C2O)[C@@H](O)C(O)C1O (some centres undefined) 8.61%

Potency, active:
CCCCC(=O)OCC(=O)[C@]1(O)Cc2c(O)c3c(c(O)c2[C@H](OC2CC(NC(=O)C(F)(F)F)C(O)C(C)O2)C1)C(=O)c1c(OC)cccc1C3=O (some centres undefined) 3790 nM
C[C@H]1[C@@H](OC(=O)CCC(=O)O)OC2OC3(C)CC[C@H]4[C@H](C)CC[C@@H]1[C@@]24OO3 (some centres undefined) 3 nM
COc1cc2c(cc1O)CCN[C@@]21CS[C@H]2c3c(OC(C)=O)c(C)c4c(c3C(COC1=O)N1C2C2c3c(cc(C)c(OC)c3O)CC([C@@H]1O)N2C)OCO4 (some centres undefined) 0.2 nM
C[n+]1c2cc(N)ccc2cc2ccc(N)cc21 213 nM
CC[C@@]1(O)C[C@H](O[C@H]2C[C@@H](N(C)C)[C@@H](O[C@H]3C[C@@H](O)[C@@H](O[C@H]4CCC(=O)[C@@H](C)O4)[C@@H](C)O3)[C@@H](C)O2)c2c(cc3c(c2O)C(=O)c2c(O)cccc2C3=O)[C@H]1C(=O)OC 601 nM
CCC(C(=O)O)C1OC(C(C)C(O)C(C)C(=O)C(CC)C2OC3(C=CC(O)C4(CCC(C)(C5CCC(O)(CC)C(C)O5)O4)O3)C(C)CC2C)C(C)CC1C (centres undefined) 53.6 nM
COC1CC2CCC(C)[C@](O)(O2)C(=O)C(=O)N2CCCCC2C(=O)OC(C(C)CC2CCC(O)C(OC)C2)CC(=O)C(C)/C=C(/C)C(O)C(OC)C(=O)C(C)CC(C)C=CC=C/C=C\1C (some centres undefined) 1690 nM
CN[C@H](C)CCC=C(C)C 135 nM
